According to PubChem BioAssay (NCATS):

test: qHTS profiling of the MIPE4 collection as inhibitors of Plasmodium falciparum (DD2) proliferation (AID 743345); conditions: P. falciparum Dd2 in erythrocytes, SYBR Green DNA, 72 h; at 28.5 µM (top of the series) unless noted
In short: (§1)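 Parasite DNA was quantified by SYBR Green I fluorescence (ex 485, em 535 nm) after overnight lysis in saponin/Triton buffer at room temperature. Cultures at 0.3% parasitemia and 2.5% hematocrit were first exposed to compound for 72 h at 37 C; signals were normalised to artemisinin (0.29 uM) and vehicle wells.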

| Compound | parasite growth remaining, % of DMSO control (lower = more inhibition) |
| --- | --- |
| CC(=O)Nc1ccc(OC[C@](C)(O)C(=O)Nc2ccc([N+](=O)[O-])c(C(F)(F)F)c2)cc1 | 88.6% |
| COc1ccc2c(c1)[C@]13CCCCC1C(C2)N(C)CC3 (stereo partly drawn) | 85.3% |
| Cc1c(C(=O)Nc2cccc(C(F)(F)F)c2)cc(-c2ccccc2)n1CCCN1CCOCC1 | 69.6% |
| CCOC(=O)c1c(C(C#N)=CN)c2ccc(Cl)c(Cl)c2n1C | 97.1% |
| CC(C)(C)c1[nH]cnc1C=c1[nH]c(=O)c(=Cc2ccccc2)[nH]c1=O | 41.8% [at 57.5 µM] |
| c1cc2c(cc1[C@H]1OC[C@H]3[C@H]1CO[C@H]3c1ccc3c(c1)OCO3)OCO2 | 91.9% |
| Nc1nc(-c2nn(Cc3ccccc3F)c3ncccc23)nc(N)c1N1CCOCC1 | 91.1% |
| CCCC[N+]1(C)[C@H]2CC(OC(=O)[C@H](CO)c3ccccc3)C[C@H]1[C@H]1O[C@H]12 (stereo partly drawn) | 100% |
| O=C(Oc1ccc([N+](=O)[O-])cc1)N1CCN(Cc2cccc(Oc3ccccc3)c2)CC1 | 92.5% |
| CC(C)N(CCNC(=O)CN1CCCC1=O)C(C)C | 17.4% |
| C[C@]12CC[C@H]3[C@@H](CCC4=CC(=O)CC[C@@]43C)[C@H]1CC[C@H]2O | 90.8% |
| CC(C)[C@H]1C(=O)N[C@H](CO)Cc2c[nH]c3cccc(c23)N1C | 97.6% |
| O=C(O)CNC(=O)c1c(O)c2ccccc2n(Cc2ccccc2)c1=O | 93.4% |
| COc1cc([C@@H]2c3cc4c(cc3[C@@H](O)C3COC(=O)C32)OCO4)cc(OC)c1O (stereo partly drawn) | 88.5% |
| O=C(Oc1ccc([N+](=O)[O-])cc1)N1CCC(C(O)(c2ccc3c(c2)OCO3)c2ccc3c(c2)OCO3)CC1 | 78.9% |
| NC1=NC(=O)N2CC12 (stereo not drawn) | 93.9% |
| Cc1ccccc1-n1c(Cn2cnc3c(N)ncnc32)nc2cccc(C)c2c1=O | 12.7% |
| CC[C@H](CO)Nc1nc(NCc2ccccc2)c2ncn(C(C)C)c2n1 | 67.6% |
| C[C@@H]1[C@H](O)[C@@H](C)C=CC=CCCC=CC=CC=CC=C[C@H](O[C@H]2O[C@@H](C)[C@H](O)[C@@H](N)[C@@H]2O)CC2O[C@](O)(C[C@@H](O)[C@H](O)CC[C@@H](O)C[C@@H](O)C[C@@H](O)CC(=O)O[C@H]1C)C[C@H](O)[C@H]2C(=O)O | 103% |
| O=C(O)c1ccc(O)c2ncc(N3CCOCC3)cc12 | 37% |
| C[C@H]1CCCC=CC2C[C@H](O)C[C@@H]2[C@H](O)C=CC(=O)O1 (stereo partly drawn) | 9.17% |
| CN1[C@H]2CC(O)C[C@H]1[C@H]1O[C@H]12 (stereo partly drawn) | 12.2% |
| N=c1c2c(-c3ccccc3)c(-c3ccccc3)n(Cc3ccccc3)c2ncn1C1CCC(O)CC1 (stereo not drawn) | 9.02% |

test: qHTS profiling of the MIPE4 collection as inhibitors of Plasmodium falciparum (DD2) proliferation (Rep 2) (AID 743346); conditions: P. falciparum Dd2 in erythrocytes, SYBR Green DNA, 72 h; at 28.5 µM (top of the series)
In short: as §1

| Compound | parasite growth, % of control (lower = inhibition) [%] |
| --- | --- |
| CC(=O)Nc1ccc(OC[C@](C)(O)C(=O)Nc2ccc([N+](=O)[O-])c(C(F)(F)F)c2)cc1 | 88.3 |
| COc1ccc2c(c1)[C@]13CCCCC1C(C2)N(C)CC3 (stereo partly drawn) | 52.9 |
| CCCCN1CCC(CNC(=O)c2c3n(c4ccccc24)CCCO3)CC1 | 38.7 |
| Cc1c(C(=O)Nc2cccc(C(F)(F)F)c2)cc(-c2ccccc2)n1CCCN1CCOCC1 | 16.5 |
| CCOC(=O)c1c(C(C#N)=CN)c2ccc(Cl)c(Cl)c2n1C | 149 |
| C=CCON=C(C[C@H]1O[C@@H]2O[C@]3(C)CC[C@@H]4[C@H](C)CC[C@@H]([C@H]1C)[C@@]24OO3)[C@H]1O[C@@H]2O[C@]3(C)CC[C@H]4[C@H](C)CC[C@@H]([C@@H]1C)[C@@]24OO3 | 16.3 |
| c1cc2c(cc1[C@H]1OC[C@H]3[C@H]1CO[C@H]3c1ccc3c(c1)OCO3)OCO2 | 126 |
| Nc1nc(-c2nn(Cc3ccccc3F)c3ncccc23)nc(N)c1N1CCOCC1 | 60.8 |
| CCCC[N+]1(C)[C@H]2CC(OC(=O)[C@H](CO)c3ccccc3)C[C@H]1[C@H]1O[C@H]12 (stereo partly drawn) | 86.4 |
| O=C(Oc1ccc([N+](=O)[O-])cc1)N1CCN(Cc2cccc(Oc3ccccc3)c2)CC1 | 181 |
| CC(C)N(CCNC(=O)CN1CCCC1=O)C(C)C | 121 |
| C[C@]12CC[C@H]3[C@@H](CCC4=CC(=O)CC[C@@]43C)[C@H]1CC[C@H]2O | 93.2 |
| CC(C)[C@H]1C(=O)N[C@H](CO)Cc2c[nH]c3cccc(c23)N1C | 147 |
| O=C(O)CNC(=O)c1c(O)c2ccccc2n(Cc2ccccc2)c1=O | 75.1 |
| COc1cc([C@@H]2c3cc4c(cc3[C@@H](O)C3COC(=O)C32)OCO4)cc(OC)c1O (stereo partly drawn) | 64.3 |
| O=C(Oc1ccc([N+](=O)[O-])cc1)N1CCC(C(O)(c2ccc3c(c2)OCO3)c2ccc3c(c2)OCO3)CC1 | 33.6 |
| NC1=NC(=O)N2CC12 (stereo not drawn) | 46.3 |
| Cc1ccccc1-n1c(Cn2cnc3c(N)ncnc32)nc2cccc(C)c2c1=O | 6.97 |
| CC[C@H](CO)Nc1nc(NCc2ccccc2)c2ncn(C(C)C)c2n1 | 48 |
| C[C@@H]1[C@H](O)[C@@H](C)C=CC=CCCC=CC=CC=CC=C[C@H](O[C@H]2O[C@@H](C)[C@H](O)[C@@H](N)[C@@H]2O)CC2O[C@](O)(C[C@@H](O)[C@H](O)CC[C@@H](O)C[C@@H](O)C[C@@H](O)CC(=O)O[C@H]1C)C[C@H](O)[C@H]2C(=O)O | 97.5 |
| Cc1nc(-c2ccc(-c3ccc(C(=O)N4CCc5cc6c(cc54)C4(CCN(C)CC4)CO6)cc3)c(C)c2)no1 | 77.5 |
| C[C@H]1CCCC=CC2C[C@H](O)C[C@@H]2[C@H](O)C=CC(=O)O1 (stereo partly drawn) | 9.15 |
| CN1[C@H]2CC(O)C[C@H]1[C@H]1O[C@H]12 (stereo partly drawn) | 28.8 |
| COc1ccc2c(c1)CC[C@H]1[C@@H]2CC[C@]2(C)[C@@H](NCCCCCCN3C(=O)C=CC3=O)CC[C@H]12 | 37.3 |
| N=c1c2c(-c3ccccc3)c(-c3ccccc3)n(Cc3ccccc3)c2ncn1C1CCC(O)CC1 (stereo not drawn) | 12.7 |
